Assay results published in PMC4336329 (PLoS ONE, 2015).
Out of some 310,000 compounds screened, about 2,200 (0.71%) showed an effect of 50% or more. The effect is printed as a negative number. The sample holds strong results, similar compounds and a random draw of the others, so the mix is not that of the screen.

molecular target: human ether-à-go-go-related gene (hERG) potassium channel (human, UniProt Q12809); test: primary screen, population patch clamp on CHO cells stably expressing hERG; higher = less effect of the substance
Sequence (Q12809 whole entry, looked up): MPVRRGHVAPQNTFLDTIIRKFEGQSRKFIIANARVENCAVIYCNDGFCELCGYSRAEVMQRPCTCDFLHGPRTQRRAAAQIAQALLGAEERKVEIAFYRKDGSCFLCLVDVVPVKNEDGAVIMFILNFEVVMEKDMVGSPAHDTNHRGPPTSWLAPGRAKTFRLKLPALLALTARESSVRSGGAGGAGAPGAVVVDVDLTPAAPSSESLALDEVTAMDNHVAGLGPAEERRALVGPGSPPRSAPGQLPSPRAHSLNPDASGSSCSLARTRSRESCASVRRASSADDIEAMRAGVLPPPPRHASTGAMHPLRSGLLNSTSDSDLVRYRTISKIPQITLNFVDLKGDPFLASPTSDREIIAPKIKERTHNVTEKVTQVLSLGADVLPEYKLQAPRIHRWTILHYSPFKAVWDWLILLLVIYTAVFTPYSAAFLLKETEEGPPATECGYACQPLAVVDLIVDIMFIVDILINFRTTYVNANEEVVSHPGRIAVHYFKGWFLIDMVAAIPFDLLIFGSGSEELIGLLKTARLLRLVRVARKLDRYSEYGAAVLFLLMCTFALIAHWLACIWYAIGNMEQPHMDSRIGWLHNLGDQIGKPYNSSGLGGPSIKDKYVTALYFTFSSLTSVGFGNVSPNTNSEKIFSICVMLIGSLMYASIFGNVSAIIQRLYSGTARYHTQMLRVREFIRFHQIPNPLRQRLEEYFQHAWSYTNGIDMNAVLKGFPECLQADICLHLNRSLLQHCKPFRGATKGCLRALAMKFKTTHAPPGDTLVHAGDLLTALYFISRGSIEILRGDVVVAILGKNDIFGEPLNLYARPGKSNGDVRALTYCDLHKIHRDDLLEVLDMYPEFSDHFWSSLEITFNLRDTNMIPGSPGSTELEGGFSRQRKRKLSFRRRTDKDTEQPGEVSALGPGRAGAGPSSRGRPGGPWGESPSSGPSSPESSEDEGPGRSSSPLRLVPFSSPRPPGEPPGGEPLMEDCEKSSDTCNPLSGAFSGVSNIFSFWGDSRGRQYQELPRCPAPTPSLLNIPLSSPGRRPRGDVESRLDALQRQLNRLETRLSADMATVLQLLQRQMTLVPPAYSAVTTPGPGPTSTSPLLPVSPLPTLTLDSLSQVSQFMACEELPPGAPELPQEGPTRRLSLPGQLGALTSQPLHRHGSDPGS

With `COCCCn1c(C(=O)N2CCOCC2)cc2c(=O)n3ccccc3nc21` as the compound, how does the “hERG current change (%, negative = inhibition) at 1uM” value read?
The value was 3.13%.

`COc1cc2c(cc1OC)CN(S(C)(=O)=O)CC2` was tested. Which “hERG current change (%, negative = inhibition) at 1uM” value did it give?
Its value is 16.5%.

How did the “hERG current change (%, negative = inhibition) at 1uM” value turn out when `Cc1ccc(NS(=O)(=O)c2cccs2)cc1S(=O)(=O)N1CCCCCC1` was run?
Its value is 16.5%.

`CN(C)CC(C)(C)CNC(C(=O)Nc1ccc(Cl)cc1C(F)(F)F)c1ccccc1` (centres unmarked) was tested. Which “hERG current change (%, negative = inhibition) at 1uM” value did it give?
The value was -72.3%.

Which “hERG current change (%, negative = inhibition) at 1uM” value does the source give for `CCOC(=O)C1(Cc2cccc(OC)c2)CCN(Cc2cnc(C)s2)CC1` here?
The value was 11%.

With `Nc1c([N+](=O)[O-])c(=O)sc2ccccc12` as the compound, how does the “hERG current change (%, negative = inhibition) at 1uM” value read?
The value was 2.09%.

For `C/C(=N\NC(=O)CN1CCN(Cc2ccccc2)CC1)c1cccs1`, which “hERG current change (%, negative = inhibition) at 1uM” value is on record?
The value was -2.13%.

How did the “hERG current change (%, negative = inhibition) at 1uM” value turn out when `CCOC1(OCC)N=C(N)C2(C#N)C(c3cccc(OC)c3OC)C12C#N` (centres unmarked) was run?
The value was 3.32%.

`COc1ccc(-c2oc3cccnc3c2C#CC2(O)CCCCC2)cc1` was tested. Which “hERG current change (%, negative = inhibition) at 1uM” value did it give?
Its value is 6.61%.

How did the “hERG current change (%, negative = inhibition) at 1uM” value turn out when `Cc1ccccc1C(=O)Nc1ccnn1C1CCN(Cc2ccncc2)CC1` was run?
Its value is -3.47%.

Which “hERG current change (%, negative = inhibition) at 1uM” value does the source give for `Cc1csc(SC(C)C(=O)NC2CCCCC2C)n1` (centres unmarked) here?
Its value is 7.18%.

For `COc1ccc(C(=S)N2CCOCC2)cc1OC(=O)c1ccc([N+](=O)[O-])cc1[N+](=O)[O-]`, which “hERG current change (%, negative = inhibition) at 1uM” value is on record?
Its value is -63.1%.

For `CCOc1cccc(NC(=O)C2CC(=O)N(C)C(=Nc3cccc(F)c3)S2)c1` (centres unmarked), which “hERG current change (%, negative = inhibition) at 1uM” value is on record?
The value was 9.17%.

Which “hERG current change (%, negative = inhibition) at 1uM” value does the source give for `CCN1/C(=C/c2ccc3cccc(C)c3[n+]2CC)Sc2ccccc21.[I-]` here?
Its value is -76.4%.

`C=CCN(CC=C)C(=O)C(=O)c1ccn(-c2c(C)csc2C(=O)OC)c1` was tested. Which “hERG current change (%, negative = inhibition) at 1uM” value did it give?
Its value is -59.3%.

`COc1ccc(NS(=O)(=O)c2cccc(C(=O)N3CCCC(C)C3)c2)cc1` (centres unmarked) was tested. Which “hERG current change (%, negative = inhibition) at 1uM” value did it give?
Its value is 3.3%.

With `Cc1noc(C)c1COC(=O)c1cccc(S(=O)(=O)N2c3ccccc3CC2C)c1` (centres unmarked) as the compound, how does the “hERG current change (%, negative = inhibition) at 1uM” value read?
The value was 10.5%.

`COc1ccc(OCc2cc(C(=O)N(C)CC3CCCCO3)no2)c(Cl)c1` (centres unmarked) was tested. Which “hERG current change (%, negative = inhibition) at 1uM” value did it give?
The value was -1.77%.

`O=C(CC1OC(=O)c2ccccc21)Nc1cc(Cl)ccc1N1CCCC1` (centres unmarked) was tested. Which “hERG current change (%, negative = inhibition) at 1uM” value did it give?
The value was 8.82%.

With `Cc1cc(=O)n2nc(N3CCC(C(=O)NCc4cccnc4)CC3)sc2n1` as the compound, how does the “hERG current change (%, negative = inhibition) at 1uM” value read?
Its value is 6.87%.

Which “hERG current change (%, negative = inhibition) at 1uM” value does the source give for `Cc1ccc(-c2cc(C(=O)NCCc3ccccn3)c3ccccc3n2)c(C)c1` here?
The value was -13.8%.

How did the “hERG current change (%, negative = inhibition) at 1uM” value turn out when `COc1ccc(C2C=C(Nc3ccccc3)C(=O)N2c2ccccc2)cc1OC` (centres unmarked) was run?
The value was 20.1%.

With `COc1ccc(S(=O)(=O)NCC2CCCN(Cc3ccc(O)cc3)C2)cc1` (centres unmarked) as the compound, how does the “hERG current change (%, negative = inhibition) at 1uM” value read?
The value was -12.2%.

With `COc1ccc(NC(=O)NCCCN2CCc3ccccc3C2)cc1` as the compound, how does the “hERG current change (%, negative = inhibition) at 1uM” value read?
Its value is -69.5%.

With `CN1CCN(C(=O)c2cc3sccc3n2CC(=O)c2ccccc2)CC1` as the compound, how does the “hERG current change (%, negative = inhibition) at 1uM” value read?
The value was -2.93%.

Which “hERG current change (%, negative = inhibition) at 1uM” value does the source give for `CCOc1cccc(/C=N/N2C(C)CCCC2C)c1O` (centres unmarked) here?
Its value is 2.07%.

How did the “hERG current change (%, negative = inhibition) at 1uM” value turn out when `COc1ccc(CCNC(=O)c2ccc3nc(N4CCOCC4)sc3c2)cc1OC` was run?
The value was 4.99%.

`O=S(=O)(Nc1ccc(N2CCOCC2)cc1)c1cc(Cl)ccc1Cl` was tested. Which “hERG current change (%, negative = inhibition) at 1uM” value did it give?
Its value is 7.82%.

`CC(c1cccs1)N(Cc1ccco1)C(=S)Nc1ccccc1Cl` (centres unmarked) was tested. Which “hERG current change (%, negative = inhibition) at 1uM” value did it give?
Its value is 11.9%.

For `COc1ccc(C)cc1NC(=O)COC(=O)C1CCN(C(=O)c2ccc(Cl)cc2)CC1`, which “hERG current change (%, negative = inhibition) at 1uM” value is on record?
Its value is -57.7%.

How did the “hERG current change (%, negative = inhibition) at 1uM” value turn out when `CCOc1ccc(NC(=O)C(=O)NCCN2CCN(C(=O)c3ccc(C)cc3)CC2)cc1` was run?
The value was -65.5%.

Which “hERG current change (%, negative = inhibition) at 1uM” value does the source give for `Cn1c(CCN2CCN(c3ccccn3)CC2)nc2cc(NC(=O)COc3ccccc3)ccc21` here?
Its value is -67%.

Which “hERG current change (%, negative = inhibition) at 1uM” value does the source give for `COc1ccc(CNC(=O)C(C)Sc2nc3ccccc3c(=O)n2CCCN2CCOCC2)cc1` (centres unmarked) here?
The value was -95%.

For `O=C(CCCc1ccccc1)c1ccccc1`, which “hERG current change (%, negative = inhibition) at 1uM” value is on record?
The value was 19.4%.

For `N/C(Cc1ccc([N+](=O)[O-])cc1)=N\OC(=O)c1ccc2ccccc2c1`, which “hERG current change (%, negative = inhibition) at 1uM” value is on record?
Its value is 4.74%.

Which “hERG current change (%, negative = inhibition) at 1uM” value does the source give for `CCOc1ccccc1CN1CCN(Cc2ccon2)CC1CCO` (centres unmarked) here?
The value was -7.08%.

For `Cc1cc(C(=O)NC2CC(C)(C)Cc3c2cnn3-c2cccc(F)c2)n(C)n1` (centres unmarked), which “hERG current change (%, negative = inhibition) at 1uM” value is on record?
The value was 3.12%.

Which “hERG current change (%, negative = inhibition) at 1uM” value does the source give for `COc1ccc(OCC(O)CN(C2CCCCC2)C2CCCCC2)cc1.Cl` (centres unmarked) here?
The value was -37.9%.

How did the “hERG current change (%, negative = inhibition) at 1uM” value turn out when `O=C(NC1CCCC1)C(c1ccccn1)N(Cc1ccccc1F)C(=O)c1csnn1` (centres unmarked) was run?
The value was 10.7%.

Which “hERG current change (%, negative = inhibition) at 1uM” value does the source give for `COc1ccccc1N1CCN(CCCCOc2cccc3ccccc23)CC1.Cl` here?
Its value is 9.44%.

How did the “hERG current change (%, negative = inhibition) at 1uM” value turn out when `CN(c1ccccc1)c1nc(N)c([N+](=O)[O-])c(N2CCCCC2)n1` was run?
The value was 7.57%.

For `COc1ccc(CNn2c(-c3cccc(C)c3)nc3ccccc3c2=O)cc1OC`, which “hERG current change (%, negative = inhibition) at 1uM” value is on record?
The value was -54.8%.

Which “hERG current change (%, negative = inhibition) at 1uM” value does the source give for `O=C(c1cccc(N2C(=O)C3CC=CCC3C2=O)c1)N1CCCc2ccccc21` (centres unmarked) here?
Its value is -16.3%.

For `CCN(C1CCCCC1)S(=O)(=O)CCNC(=O)c1ccccc1`, which “hERG current change (%, negative = inhibition) at 1uM” value is on record?
Its value is 2.25%.

With `N[C@@H]1CONC1=O` as the compound, how does the “hERG current change (%, negative = inhibition) at 1uM” value read?
Its value is 18.7%.

With `COc1ccc(CCn2c(=N)c(C(=O)NC3CCCC3)cc3c(=O)n4ccccc4nc32)cc1OC` as the compound, how does the “hERG current change (%, negative = inhibition) at 1uM” value read?
Its value is -46.9%.

For `CCC(C)n1c(=N)c(C#N)cc2c(=O)n3cccc(C)c3nc21` (centres unmarked), which “hERG current change (%, negative = inhibition) at 1uM” value is on record?
Its value is -16.6%.

How did the “hERG current change (%, negative = inhibition) at 1uM” value turn out when `COc1ccc2[nH]cc(C(=O)CN(C)C)c2c1` was run?
Its value is 11.4%.

For `CCOc1cc(C(=O)Nc2cccc3ncccc23)cc(OCC)c1OCC`, which “hERG current change (%, negative = inhibition) at 1uM” value is on record?
Its value is -2.81%.

For `CCN1C(=O)/C(=C/c2ccc(N(CC)CC)cc2OC)C(=O)NC1=S`, which “hERG current change (%, negative = inhibition) at 1uM” value is on record?
The value was 5.05%.

For `CCOC(=O)C1(Cc2ccccc2)CCN(Cc2ccc3c(c2)OCCO3)CC1`, which “hERG current change (%, negative = inhibition) at 1uM” value is on record?
Its value is -0.488%.

For `Cc1ccc(C(=O)N/C(=C\c2ccc(F)cc2)C(=O)NCCCn2ccnc2)cc1`, which “hERG current change (%, negative = inhibition) at 1uM” value is on record?
Its value is -85.1%.

`CCN(CC)CCN1C(=O)Cn2c(C)c(C)c3cccc1c32.Cl` was tested. Which “hERG current change (%, negative = inhibition) at 1uM” value did it give?
The value was -12.2%.

`Cc1ccc(C(=O)N/C(=C\c2ccccc2)C(=O)NCCN2CCOCC2)cc1` was tested. Which “hERG current change (%, negative = inhibition) at 1uM” value did it give?
The value was -38.7%.

Which “hERG current change (%, negative = inhibition) at 1uM” value does the source give for `Cc1ccc2nc3c(cc(C(=O)NCc4ccco4)c(=N)n3Cc3ccco3)c(=O)n2c1` here?
Its value is -86.5%.

With `N=c1c2c(-c3ccccc3)c(-c3ccccc3)n(Cc3ccco3)c2ncn1CCN1CCOCC1` as the compound, how does the “hERG current change (%, negative = inhibition) at 1uM” value read?
Its value is -72.3%.
